Screening results: PubChem BioAssay, several laboratories
CYP2C19 activ = activators of human cytochrome P450 2C19. P33261. recombinant CYP2C19, luciferin-H EGE luminescence; active compounds read high; 0 = fully inhibited enzyme, 1 = untreated enzyme. activation factor at 5 µM. 96,000 tested, under 10 active;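 active = activation factor of at least 2 at 5 µM in the primary screen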;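 also: 0 = wells with 2.5 mM tranylcypromine and 1 = vehicle-only wells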
CYP2C9 inh = blocks human cytochrome P450 2C9; CYP2C9 Supersomes, luciferin-H conversion, luminescence; 96,000 tested, 20% active; P11712; inhibition, % at 5 µM; AID 777;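 active = blocking of liver enzyme CYP2C9 beyond about 50% at 5 µM, limit read from the data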
Target sequence (P11712 whole entry, looked up): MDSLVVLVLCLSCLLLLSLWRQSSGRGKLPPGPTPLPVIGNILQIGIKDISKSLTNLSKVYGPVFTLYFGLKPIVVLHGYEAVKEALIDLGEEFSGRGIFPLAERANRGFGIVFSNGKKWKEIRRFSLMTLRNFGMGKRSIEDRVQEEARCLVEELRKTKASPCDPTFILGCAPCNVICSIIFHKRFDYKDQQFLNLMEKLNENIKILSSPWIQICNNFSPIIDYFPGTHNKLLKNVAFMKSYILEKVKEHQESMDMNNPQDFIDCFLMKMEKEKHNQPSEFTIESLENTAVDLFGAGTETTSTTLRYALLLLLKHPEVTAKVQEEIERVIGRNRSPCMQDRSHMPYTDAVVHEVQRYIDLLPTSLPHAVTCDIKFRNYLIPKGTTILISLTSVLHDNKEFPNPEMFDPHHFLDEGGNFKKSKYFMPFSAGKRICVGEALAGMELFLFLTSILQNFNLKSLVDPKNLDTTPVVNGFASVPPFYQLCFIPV
E-sel TNF inh = blocks E-selectin expression induced by TNF alpha; HUVEC TNFa-induced E-selectin immunofluorescence, high content; inhibition, % at 2 µM; 120,000 tested, 0.71% active;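 active = inhibition above the batch mean plus 3 SD, and confirmed as a hit on visual image review, cut at about 43% in these data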;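 also: 0% = TNF-stimulated DMSO wells and 100% = unstimulated control wells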
CYP2C9 activ = activators of human CYP2C9 | P11712 | recombinant CYP2C9, luciferin-H conversion, luminescence; active compounds read high; factor 1 = untreated enzyme, 0 = blocked | activation factor at 5 µM | 96,000 tested, 1.4% active | AID 1024;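 active = activation factor of 2 or more for CYP2C9 at a 5 µM dose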;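 also: 0 = sulfaphenazole-blocked wells and 1 = vehicle-only wells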
cytoskel mod = modifiers of cytoskeleton assembly; HUVEC TNFa F-actin phalloidin imaging, high content; inhibition, % at 2 µM; 91,000 tested, 0.18% active; AID 836;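 active = inhibition above the batch mean plus 3 SD and confirmed as a hit by visual image inspection, cut at about 30% in these data, passing the limit was not always enough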
CYP2C19 inhib = inhibitors of human CYP2C19; P33261; CYP2C19 Supersomes, luciferin-H EGE luminescence, 30 min; inhibition, % at 5 µM; 96,000 tested, 21% active; AID 778;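 active = CYP2C19 inhibition above a set limit at 5 µM in the primary screen, cut at about 50% in these data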;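 also: plate controls were negative control wells for no effect and 2.5 mM tranylcypromine positive control for full effect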
* marks the source's active call; other numbers are inactive results; ? = inconclusive; · = no result given. The list is not random: actives were taken first. Their share in the collection is about 22%.

SMILES | CYP2C19 activ | CYP2C9 inh | E-sel TNF inh | CYP2C9 activ | cytoskel mod | CYP2C19 inhib
CCCCn1c(SCC(=O)Nc2cccc(C)n2)nnc1-c1ccco1 | 0.1 | 96* | 2 | 0 | 5 | 87*
COc1cc(/C=N/N2C(=O)c3ccccc3NC2(C)c2cccc([N+](=O)[O-])c2)cc(Br)c1O (stereo not given) | 0.5 | 92* | -43 | 0.1 | -5 | 50*
Cc1cccc(NC(=O)C2CCCN2S(=O)(=O)c2cccc3cccnc23)c1 (stereo not given) | 0.7 | 70* | -4 | 0.3 | -3 | 27
CC(C)(C)NC(=O)Cn1c(-c2nonc2N)nc2ccccc21 | 0.4 | 76* | 10 | 0.2 | 11 | 62*
CCCOc1ccc(OCCSc2ncccn2)cc1 | 0.5 | 50* | -13 | 0.5 | 11 | 47
Cc1ccc(NC(=O)CSc2n[nH]c(=O)n2C2CC2)cc1S(=O)(=O)N1CCOCC1 | · | · | 1 | · | · | ·
CCOC(=O)c1c(NCc2ccc3c(c2)OCO3)c2ccccc2[nH]c1=O | 0.3 | 13 | 14 | 0.9 | -8 | 74*
COc1ccc(S(=O)(=O)N(CC(=O)NCC2CCCO2)c2ccc(F)cc2)cc1OC (stereo not given) | 0.5 | 28 | 15 | 0.7 | -29 | 53*
Cc1cc(C(=O)NCc2cccnc2)cs1 | 0.8 | 6 | -11 | 0.9 | -33 | 20
CC1CCCC(C)N1c1nnc(NC(=O)Cn2c(=O)oc3ccccc32)s1 (stereo not given) | 1 | 12 | -32 | 0.9 | · | 0
Cc1cccc(NC(=O)CSc2ncnc3c2oc2ccccc23)c1 | 0.6 | 63* | 5 | 0.4 | -8 | 38
CCN1CCN(C(=O)C2CCN(C(=O)c3cc4sccc4n3CC)CC2)CC1 | 1.1 | -3 | · | 1 | -14 | -7
O=S(=O)(CCn1cccc1)CCn1cccc1 | · | · | -2 | · | 5 | ·
Cc1cc(=O)oc2c(CN3CCC(C)CC3)c(O)c(Cl)cc12 | 1.1 | -28 | -6 | 1.3 | -6 | -5
C=CCN1C(=O)C(O)(CC(=O)c2ccccc2)c2ccccc21 (stereo not given) | 0.3 | 38 | 1 | 0.6 | 13 | 75*
C[C@H](N)c1nnc(SCc2ccc(Cl)cc2Cl)o1 | 0 | 82* | 17 | 0.2 | -11 | 100*
Cc1ccc(C(=O)c2cn[nH]c2-c2cc(Cl)ccc2O)cc1 | 0 | 80* | · | 0.2 | 24 | 96*
CC1CCCCN1C(=O)CSc1nc2cc3c(cc2c(=O)n1Cc1ccc2c(c1)OCO2)OCO3 (stereo not given) | 0.5 | 52* | · | 0.5 | · | 49
COc1ccc(N2C(=O)C3CCCN3C2c2ccccc2Cl)cc1 (stereo not given) | 0.7 | 38 | -17 | 0.6 | -6 | 34
Nc1nc(SCC(=O)NCCCO)nc2sc3c(c12)CCC3 | 0.9 | 3 | · | 1 | -11 | 8
c1coc(C2Nc3ccccc3-c3nc4ccccc4n32)c1 (stereo not given) | 0.2 | 91* | 3 | 0.1 | · | 80*
O=C(CCc1ccccc1)Nc1cc(C(F)(F)F)ccc1Cl | 0.4 | -291 | -75 | 3.9* | 6 | 62*
Nc1cccn2c(-c3ccc(Cl)c(Cl)c3)cnc12 | · | · | -5 | · | · | ·
CCNc1nc(OC)nc(Oc2ccc(C(=O)OC)cc2)n1 | 1 | -12 | 16 | 1.1 | ? | -1
Cc1ccc(NC(=S)N2CCC(c3nc4ccccc4s3)CC2)cc1 | 0.7 | 57* | · | 0.4 | · | 32
SMILES | CYP2C19 activ | CYP2C9 inh | E-sel TNF inh | CYP2C9 activ | cytoskel mod | CYP2C19 inhib
Cc1ccc2c(c1)c1c(n2CC(O)Cn2c(C)nc3ccccc32)CCCC1 (stereo not given) | 0.9 | 77* | 4 | 0.2 | -5 | 14
Cc1nn(Cc2ccc(F)cc2)c(C)c1NC(=O)c1noc2c1CCCCC2 | 0.4 | 77* | -22 | 0.2 | · | 56*
CCOc1cc2[nH]c(=O)n(CCC(=O)N3CCN(c4ccccc4OC)CC3)c(=O)c2cc1OCC | 0.8 | 67* | -14 | 0.3 | -18 | 20
Cc1ccc(C(=O)NC(C)c2ccccc2)o1 (stereo not given) | · | · | -15 | · | 4 | ·
CCC(C)NS(=O)(=O)c1ccc(OC)c(Cl)c1Cl (stereo not given) | 0.3 | -36 | 32 | 1.4 | -4 | 70*
OC(COC(c1ccccc1)c1ccccc1)CN1CCN(c2ccccn2)CC1 (stereo not given) | · | · | -4 | · | · | ·
COc1cc(C2C(C#N)=C(N)Oc3cc(O)ccc32)cc2c1OCO2 (stereo not given) | 0.1 | 91* | · | 0.1 | · | 93*
CCn1c(=O)cc(SCC(=O)NCc2ccc(C)cc2)c2ccccc21 | 0.5 | -68 | 8 | 1.7 | -9 | 47
Cc1ccc(Cn2c(=O)cc(C(=O)O)c3ccccc32)cc1 | 1.1 | 2 | 13 | 1 | -12 | -7
CCOc1cc(CNn2cnnc2)cc(Br)c1OCC(=O)NC1CCCCC1 | · | · | -9 | · | 18 | ·
CN1C(=O)c2cccc3c(S(=O)(=O)NCc4ccco4)ccc1c23 | 0.1 | 79* | -16 | 0.2 | 6 | 94*
O=C(O)CSc1nnc(CNc2ccc(Cl)cc2)n1Cc1ccccc1 | 1.1 | -12 | 2 | 1.1 | 14 | -6
CCOC(=O)C1CCCCN1C(=O)CCc1c(C)nc2ncnn2c1C (stereo not given) | 0.9 | -4 | 4 | 1 | 1 | 15
CCc1c(O)nc(SCc2ccccc2)n(C(C)CC)c1=O (stereo not given) | 0.9 | 46 | -17 | 0.5 | -21 | 13
CCCCSc1nnc([C@H](CC(C)C)NC(=O)OC(C)(C)C)o1 | 0.4 | 56* | 43 | 0.4 | -15 | 62*
Cc1ccccc1-n1cnc2cc(NCc3cccs3)ccc21 | 0.5 | 27 | 0 | 0.7 | 2 | 54*
CCn1c(SCc2cccnc2)nnc1-c1c[nH]c2ccccc12 | 0.1 | 45 | · | 0.5 | · | 89*
COc1ccc(S(=O)(=O)N2CCCC(C(=O)Nc3cccnc3)C2)cc1Cl (stereo not given) | · | · | 10 | · | 3 | ·
COc1ccccc1C(=O)Nc1cc2c(ccc3ccccc32)oc1=O | · | · | 3 | · | 4 | ·
O=C(O)CSc1nnc(-c2ccccc2)o1 | 0.9 | 12 | · | 0.9 | -31 | 10
Cn1nc(-c2ccc(OCC(N)=O)cc2)c2ccccc2c1=O | 1.1 | 61* | 1 | 0.4 | 5 | -11
COc1ccc(Cl)cc1NC(=O)CCc1ccccc1 | 0.2 | -205 | 33 | 3* | 1 | 83*
Cc1nc2c(C(=O)NCCc3ccccc3Cl)c[nH]n2c(=O)c1Cl | · | · | -6 | · | · | ·
COc1ccc(S(=O)(=O)N2CCCN(CCC(=O)Nc3cccc(C(F)(F)F)c3)CC2)cc1 | 0.5 | -6 | 0 | 1.1 | 2 | 49
CCCCCCNS(=O)(=O)c1nc2nc(C)cc(C)n2n1 | 0.5 | -81 | -68 | 1.8 | · | 49
Cc1sc2nc(CN(C(=O)c3cccs3)C3CCCC3)[nH]c(=O)c2c1C | 0.9 | 74* | · | 0.3 | 6 | 12
Cc1cc(C)c(C#N)c(Sc2nnnn2-c2ccccc2)n1 | 0.4 | 18 | · | 0.8 | -7 | 57*
